Hits are enriched below; roughly 2.4% of the tested compounds scored in any of these assays.
D2 PAM-1: HTS Assay for Positive Allosteric Modulators of the Human D2 Dopamine Receptor: Primary Screen for Potentiators; HEK293 T-REx D2, calcium flux, EC20 dopamine potentiation; hit rate 0.34% among 340,000; D(2) dopamine receptor (Homo sapiens), P14416; potentiation, % at 10 µM;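 active = potentiation over 3 SD above the plate norm, cut at about 30% in these data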
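Potentiation of an EC20 dopamine calcium response is measured in a force-coupled, tetracycline-inducible Hek293 Trex D2 line. Compound-only kinetic reads over 180 s flag agonists before dopamine addition.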
D2 PAM-2: Beta-Arrestin HTS for Positive Allosteric Modulators of the Human D2 Dopamine Receptor: Potentiators; DiscoveRx D2 beta-arrestin cells, luminescence, 90 min; 100% = 57 uM dopamine signal; D(2) dopamine receptor (Homo sapiens), P14416; hit rate 0.23% among 360,000; potentiation, % (test concentration not listed); in the data active = potentiation above about 50%; inconclusive = mostly about 30% to 49%
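PathHunter D2 cells, attached overnight at 37 deg C, received compound in DMSO plus dopamine at EC20 (50 nM final) for 90 min at 37 deg C. Beta-arrestin recruitment was read as luminescence after 1 h with detection reagent at ambient temperature.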
D2 ag-1: Beta-Arrestin HTS for Positive Allosteric Modulators of the Human D2 Dopamine Receptor: Agonists; hit rate 0.084% among 360,000; D(2) dopamine receptor (Homo sapiens), P14416; activation, % (no concentration beside the values); DiscoveRx PathHunter D2 beta-arrestin, luminescence, 90 min; 100% = 57 uM dopamine signal; in the data active = activation above about 40%; inconclusive = between about 15% and that limit
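DiscoveRx PathHunter D2 beta-arrestin cells (2,100/well) attached overnight, then compound-stimulated 90 min at 37 C in HBSS/10 mM HEPES/0.1% Tween-20 buffer; beta-galactosidase complementation read by luminescence after 1 h at ambient temperature. Dopamine 57 uM final (EC100) as control.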
D2 ag-2: HTS Assay for Allosteric Agonists of the Human D2 Dopamine Receptor: Primary Screen for Agonists. D(2) dopamine receptor (Homo sapiens), P14416. HEK293 T-REx D2 cells, calcium flux agonist mode. activation, % at 2 µM. hit rate 0.53% among 340,000. AID 485358, 2010;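 active = activation over 3 SD above normal in the single-dose calcium agonist read, cut at about 30% in these data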
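Agonism is scored from calcium flux in a force-coupled, inducible HEK293 cell line expressing D2, read kinetically for 180 s after compound addition against dopamine controls.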
D2 antagonist: HTS Assay for Allosteric Antagonists of the Human D2 Dopamine Receptor: Primary Screen for Antagonists; D(2) dopamine receptor (Homo sapiens), P14416; inhibition, % at 10 µM; AID 485344, 2010; HEK293 TREx D2 cells, calcium flux, dopamine EC80; hit rate 2% among 340,000; in the data active = inhibition above about 30%; inactive = below that, where a call was filed
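Tetracycline-induced HEK293 TREx cells expressing D2 receptor forced-coupled to calcium signalling, loaded with no-wash calcium dye. Compounds added and calcium flux read 180 s, then dopamine added at EC80 and read a further 180 s.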
D3 arrestin ag: qHTS of D3 Dopamine Receptor Agonist: D3 Dopamine Receptor B-arrestin Agonist Confirmatory Assay; shares compounds with D2 ag-2; DiscoveRx D3 beta-arrestin cells, luminescence, 90 min; Potency, µM (highest dose often 76.9 µM), hits mostly activators; hit rate 4% among 2,300; note: nearly all actives have a fitted effect of over 70% in size
Target sequence (P35462 whole entry, looked up): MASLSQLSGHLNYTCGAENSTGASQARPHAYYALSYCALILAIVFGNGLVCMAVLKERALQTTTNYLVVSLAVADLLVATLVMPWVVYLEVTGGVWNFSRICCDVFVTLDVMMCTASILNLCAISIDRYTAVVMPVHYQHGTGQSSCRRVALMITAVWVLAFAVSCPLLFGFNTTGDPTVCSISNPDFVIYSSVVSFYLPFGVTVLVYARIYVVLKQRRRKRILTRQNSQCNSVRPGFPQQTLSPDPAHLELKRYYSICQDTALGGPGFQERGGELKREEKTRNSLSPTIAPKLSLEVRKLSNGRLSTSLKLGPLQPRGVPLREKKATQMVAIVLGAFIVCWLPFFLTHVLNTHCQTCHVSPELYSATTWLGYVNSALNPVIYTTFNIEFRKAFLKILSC
D2 ag-3: qHTS of D3 Dopamine Receptor Agonist: D2 Dopamine Receptor B-arrestin Agonist Counterscreen. shares compounds with D2 ag-2. DiscoveRx PathHunter D2 beta-arrestin, luminescence, 90 min; response scale: percent relative to full dopamine signal. Potency, µM (highest dose often 76.9 µM), usual class: activators. hit rate 5.9% among 2,300. AID 720507, 2013; note: nearly all actives have a fitted effect of over 70% in size
Numbers stand for hits; n = inactive; u = inconclusive; x = no result given; ! = not confirmed by another sample. Unless noted, calls come from the whole dose curve; as a rule, active = well fitted activation curve with a large enough effect; inconclusive = small, poorly fitted or top-dose-only effect; inactive = flat fitted curve, though single readings scatter.

SMILES	D2 PAM-1	D2 PAM-2	D2 ag-1	D2 ag-2	D2 antagonist	D3 arrestin ag	D2 ag-3
COc1ccc2c(c1)C1OCCNC1CC2 (configuration not stated)	x	n	n	x	x	x	x
O=c1[nH]c2ccccc2n1C1CCN(C(c2cccs2)c2nnnn2-c2ccc3c(c2)OCCO3)CC1 (configuration not stated)	x	u	n	x	x	x	x
CCCCc1ccc(NC(=O)c2cccn(Cc3ccc(Cl)cc3)c2=O)cc1	n	x	x	x	x	x	x
COC(=O)C1=C(c2ccc(OC(F)(F)F)cc2)C[C@@H]2CC[C@H]1N2C(=O)N1CCOCC1	n	n	n	n	n	n	n
N#Cc1cc2c(nc1SCC(=O)Nc1ccc(OC(F)(F)F)cc1)C1CCN2CC1	n	x	x	n	x	x	x
O=[N+]([O-])c1ccc(N2CCCCCC2)c2nonc12	n	n	n	85	n	x	x
CC(=O)O[C@@]12CO[C@@H]1C[C@H](OC1OCC(O)C(O)C1O)[C@@]1(C)C(=O)[C@H](O)C3=C(C)[C@@H](OC(=O)[C@H](O)[C@@H](NC(=O)c4ccccc4)c4ccccc4)C[C@@](O)([C@@H](OC(=O)c4ccccc4)C12)C3(C)C (some centres not stated)	n	n	n	n	38	x	x
Cc1ccc(-c2nc(CN3C(=O)CN=C(c4ccccc4)c4ccccc43)c(C)o2)cc1	n	x	x	x	x	x	x
COC(=O)C1=C(c2ccc(OC(F)(F)F)cc2)C[C@@H]2CC[C@H]1N2C(=O)NC1CC1	n	n	n	n	n	n	n
c1cc(CNCCc2ccc3c(c2)OCO3)ccn1	n	n	n	n	n	u	n
c1ccc(CNCCc2c[nH]c3ccccc23)cc1	n	n	n	n	61	x	x
Cc1ccc(-n2c(/C=C/c3cc(Br)cs3)nc3ccccc3c2=O)cc1C	n	x	x	n	x	x	x
Fc1ccc(CN2CCN(c3ccc(Cl)cc3)CC2)cc1	n	n	n	n	n	x	x
Cc1cc(OCC(=O)N2CCN(CCc3ccccn3)CC2)cc(C)c1Cl	x	x	x	n	x	x	x
CCCC12CN3CC(C)(CN(C1)C3c1c(C)[nH]c(=O)[nH]c1=O)C2=O (configuration not stated)	n	x	x	n	x	x	x
Clc1ccc2c(c1)C(c1ccccc1Cl)=NCc1nnc(N3CCN(CCSc4ccccc4)CC3)n1-2	n	n	n	n	n	x	x
Fc1ccccc1N1CCN(Cc2c(F)cccc2F)CC1	n	n	n	36	n	n	n
O=[N+]([O-])c1ccc(N2CCCCC2)c2ncccc12	n	n	n	n	n	x	x
COc1ccccc1N1CCN(Cc2ccccc2Cl)CC1	n	n	n	n	79	x	x
Cc1ccc2scc(N3CCN(C)CC3)c(=O)c2c1	n	x	x	n	x	x	x
CCCNC(=O)N1[C@H]2CC[C@@H]1C(C(=O)OC)=C(c1ccc(-c3ccccc3)c(F)c1)C2	n	n	n	n	n	n	u
Fc1ccccc1N1CCN(Cc2ccc3c(c2)OCO3)CC1	n	n	42	78	88	u	u
Cc1cccc(-n2c(/C=C/c3c[nH]c4ccccc34)nc3ccccc3c2=O)c1	n	x	x	x	x	x	x
CCCCCCN1CCN(c2ccc(Cl)cc2)CC1	n	n	n	n	51	x	x
CCOc1ccc(CN(CCc2ccc3c(c2)OCO3)Cc2cccc(Br)c2)cc1	n	x	x	x	x	x	x
SMILES	D2 PAM-1	D2 PAM-2	D2 ag-1	D2 ag-2	D2 antagonist	D3 arrestin ag	D2 ag-3
Nc1c(C(=O)Nc2ccc(Br)cc2F)sc2nc3c(cc12)N1CCC3CC1	n	x	x	n	x	x	x
Cc1ccc(O)c(CN2CCN(c3ccccc3)CC2)c1	n	n	n	n	38	x	x
CC1CCN(C(=O)COC(=O)c2cn(C)c3ccccc23)CC1	n	n	n	n	n	x	x
CC1(C)CN=C(Nc2ccc(F)c(Cl)c2)S1	n	n	n	n	n	x	x
O=c1c2ccccc2nc(/C=C/c2ccc(F)cc2)n1-c1ccccn1	n	n	n	n	n	x	x
c1ccc(CCN2CCC(N3CCN(c4ccccc4)CC3)CC2)cc1	n	n	u	74	72	u	u
O=C(Nc1ccc(F)c([N+](=O)[O-])c1)c1cccn(Cc2ccccc2)c1=O	n	x	x	n	x	x	x
COc1ccc(N2CCN(CCc3ccncc3)CC2)cc1	x	n	n	n	n	x	x
O=C1c2ccccc2-c2c1nc1c([n+]2[O-])CCCC1	n	n	n	n	n	n	n
Cc1cccc(CN2CCN(Cc3ccc(Cl)cc3)CC2)c1	n	n	n	n	n	x	x
COc1cccc(C2SCC(=O)Nc3c2c(C)nn3-c2ccc(C)c(Cl)c2)c1OC (configuration not stated)	n	x	x	x	x	x	x
O=c1c2ccccc2nc(/C=C\c2ccccc2F)n1-c1ccc(O)cc1	n	x	x	n	x	x	x
CC1CN=C(NCc2ccncc2)S1 (configuration not stated)	n	n	n	n	n	x	x
O=C1CC(c2ccc(C(F)(F)F)cc2)c2c(c3ccccc3oc2=O)O1 (configuration not stated)	n	x	x	n	x	x	x
Clc1ccccc1N1CCN(Cc2ccc3c(c2)OCO3)CC1	n	n	n	71	60	n	u
COc1cccc(CN2CCN(c3ccc(F)cc3)CC2)c1OC	x	n	n	x	x	x	x
CC(CCc1ccccc1)NC(C)C(O)c1ccc(O)cc1 (configuration not stated)	n	n	n	71	64	n	n
CC1CN=C(NCc2ccc(F)cc2)S1 (configuration not stated)	n	n	n	37	n	x	x
COc1cc2c3c(c1OC)-c1cc(O)ccc1CC3NCC2 (configuration not stated)	n	n	n	n	n	n	n
CNCCc1c[nH]c2ccccc12	n	n	n	n	n	x	x
